In the library only some 2.7% were active in any assay of this set; here they are far more common.
Integrin act MD – qHTS for Activators of Integrin-Mediated Alleviation for Muscular Dystrophy; alpha7betagal myoblasts, beta-gal FDG fluorescence, 48 h; Potency, µM (highest dose often 38.3 µM), for the others: at the top dose activation, actives largely listed as activators; actives 0.064% (n = 350,000); AID 624291, 2012;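 note: 100% = response of the positive control SU9516; nearly all actives have a fitted effect of over 60% in size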
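Alpha7betagal+/- myoblasts (passage 13) were plated 16-24 hr, then exposed to compounds (1:260 dilution of DMSO stock) for 48 hours at 37C. After MPER lysis, β-galactosidase reporter activity was read as FDG fluorescence (ex 480/em 540) after 30 minutes.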
GLP-1R inv ag – qHTS of GLP-1 Receptor Inverse Agonists (Inhibition Mode); HEK293 GLP-1R CRE-luciferase, luminescence, 24 h; GLP-1R form is constitutively active; Potency, µM (highest dose often 38.3 µM), without a hit: at the highest dose activity change, negative = inhibition, most hits filed as inhibitors; actives 1.6% (n = 410,000); AID 624417, 2012; note: % is set by controls: 0 for no effect and ±100 for the full control effect; nearly all actives have a fitted effect of over 55% in size
Target sequence (P43220 whole entry, looked up): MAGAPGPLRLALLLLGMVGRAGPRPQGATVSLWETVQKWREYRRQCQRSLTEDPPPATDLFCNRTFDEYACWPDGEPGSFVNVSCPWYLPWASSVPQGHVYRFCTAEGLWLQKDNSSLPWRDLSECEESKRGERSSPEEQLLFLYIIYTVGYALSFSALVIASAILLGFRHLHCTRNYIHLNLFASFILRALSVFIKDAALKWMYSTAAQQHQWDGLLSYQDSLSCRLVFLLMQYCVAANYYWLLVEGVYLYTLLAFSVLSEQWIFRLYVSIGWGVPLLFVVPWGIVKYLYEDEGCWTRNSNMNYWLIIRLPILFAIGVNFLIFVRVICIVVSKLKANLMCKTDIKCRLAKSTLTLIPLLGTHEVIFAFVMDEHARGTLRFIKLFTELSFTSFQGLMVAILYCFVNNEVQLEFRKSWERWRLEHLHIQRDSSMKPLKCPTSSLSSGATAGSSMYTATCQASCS
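HEK293 cells stably co-expressing constitutively active GLP-1R and a cAMP-responsive luciferase reporter were seeded in DMEM with 10% Nu serum, given compounds after 12 h, and incubated 24 h at 37 deg C. Luminescence was then read.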
GLP1R cytotox – qHTS of GLP-1 Receptor Inverse Agonists: Cytotox Screen; HEK293 cAMP-luciferase reporter cells, luminescence, 24 h; Potency, µM (doses to about 38.3 µM), for inactives: at the highest dose activity change, negative = inhibition, hits mostly inhibitors; actives 0.13% (n = 410,000);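 note: loss of luciferase light is scored as toxicity; % is set by controls: 0 for no effect and ±100 for the full control effect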
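Cells in DMEM/10% Nu serum/1% pen-strep, 1536-well format. Pre-incubated 12 h, dosed with 23 nL compound, incubated a further 24 h. Luciferase detection, 12 min at room temp, luminescence.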
GLP1R ag – qHTS of GLP-1 Receptor Agonists; Glucagon-like peptide 1 receptor (Homo sapiens), P43220; HEK293 GLP-1R CRE-luciferase, luminescence, 4-6 h; cells express a hypersensitive GLP-1R form; Potency, µM (series often up to 45.6 µM), for the others: top-dose activation, most hits filed as activators; actives 0.007% (n = 380,000); AID 624172, 2012; note: % of control where 0% means no effect
BRCA1 expr up – qHTS Assay to Identify Small Molecule Activators of BRCA1 Expression | MCF7-BRCA1-FFLuc reporter, luminescence, 48 h; response scale: scaled: vehicle 0%, 10 µM genistein 100% | Potency, µM (highest dose often 46.1 µM), without a hit: at the highest dose activation, hits mostly activators | actives 1.1% (n = 380,000) | AID 624202, 2012; note: nearly all actives have a fitted effect of over 80% in size
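First, MCF7-BRCA1-FFLuc cells (2000/well) attach for 2 h; next, compounds are pin-added and incubated 48 h at 37 °C; finally, luciferase reagent is added and luminescence read after 15 min.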
* marks the source's active call; other numbers are inactive results; ? = inconclusive; . = not tested or not shown. Calls come from the whole dose curve; as a rule, active = well fitted curve in the direction sought with a large enough effect; inconclusive = small, poorly fitted or top-dose-only effect, or another doubt; inactive = no such curve, though single readings can be large; an effect the other way counts as inactive or inconclusive. Potency is the fitted concentration of half-maximal effect.

SMILES | Integrin act MD | GLP-1R inv ag | GLP1R cytotox | GLP1R ag | BRCA1 expr up
C=CCC1(CC=C)CCCN1C(=O)c1cc(COc2cccc(C(F)(F)F)c2)on1 | -38% | 10µM* | -5% | 4% | -58%
COc1ccc(S(=O)(=O)c2cn(C)c3cc(N4CCOCC4)c(F)cc3c2=O)cc1 | . | 6% | -2% | . | .
COc1ccc(C(=O)CSc2nc(-c3ccccn3)nc(C)c2Cl)cc1 | -5% | ? | 11µM* | 2% | -78%
CCOC(=O)CC(NC(=O)c1cc2cccc(OC)c2oc1=O)c1ccc(OC)cc1 (configuration not stated) | 4% | 68% | -3% | ? | 13µM*
O=C(N/N=C1\CCc2ccccc21)c1ccccc1Cl | -7% | -11% | -8% | 24% | 2µM*
CC1COC(=O)C(NNc2ccc(Cl)c(Cl)c2)=N1 (configuration not stated) | -15% | 2.2µM* | ? | -1% | -21%
COc1ccc(C2=Nn3c(nnc3C3CCCCC3)SC2)cc1OC | -49% | 105% | 2% | 3.2µM* | -70%
O=C(CSc1ccc(Cl)cc1)N1CCN(c2ncc(C(F)(F)F)cc2Cl)CC1 | 7% | -26% | 6% | 0% | -51%
CC(=O)N1CCc2c(sc3nc(SCC(C)C)n(-c4ccc(C)c(Cl)c4)c(=O)c23)C1 | . | ? | -2% | . | .
CC(C)S(=O)(=O)c1oc(-c2cccs2)nc1S(=O)(=O)c1ccc(F)cc1 | . | ? | 10µM* | . | .
Cc1cc(C(=O)Nc2ccc3c(c2)OCO3)no1 | 2% | ? | 1% | -2% | 74%
Nc1[nH]c(=O)nc2c1ncn2C1OC(CO)C(O)C1O (configuration not stated) | . | . | . | . | 12%
Cn1/c(=N\NC(=O)c2ccccc2Cl)sc2ccccc21 | 13% | 7% | -6% | -1% | 11µM*
Cc1cc(Br)ccc1NC(=O)CCNS(=O)(=O)c1cccc2nonc12 | . | ? | -15% | -2% | 5%
O=C(CN1C(=O)C2C3C=CC(C3)C2C1=O)Nc1ccc2c(c1)OCCO2 (configuration not stated) | 13% | 3% | -1% | -8% | 13µM*
COc1ccc(N(C(=O)c2snc(C(N)=O)c2N)C(C(=O)NC2CCCC2)c2ccco2)cc1 (configuration not stated) | 8% | 4% | -12% | 8% | -13%
COc1ccc2oc(C(=O)NCCC(C)C)c(C)c2c1 | 38% | ? | 20% | 4% | 7.1µM*
CNC(=O)C(=O)NCC1OCCN1S(=O)(=O)c1ccc(C)cc1 (configuration not stated) | 9% | 4% | 6% | -28% | -5%
O=C(CCC1N=C2c3ccccc3N=C(SCc3ccccc3F)N2C1=O)NC1CCCCC1 (configuration not stated) | . | ? | -6% | . | .
CCN(CC)S(=O)(=O)c1cc(C(=O)N=c2sccn2C)ccc1OC | 2% | 8% | 2% | 0% | -13%
Cc1cccc(C)c1OCCNC(=O)OCc1ccccc1 | -2% | 11µM* | -8% | 9% | -11%
COc1ccc(N2CCN(c3nccs3)CC2)cc1 | 6% | 4% | -1% | 9% | 11µM*
COCCn1c(SCC(=O)Nc2ccc3c(c2)OCCO3)nc2c(c1=O)SC(C)C2 (configuration not stated) | 12% | 1% | -22% | 5% | 8.9µM*
O=C(c1ccc(CS(=O)c2ccccc2Cl)o1)N1CCN(c2cccc(Cl)c2)CC1 (configuration not stated) | . | 0.89µM* | ? | . | .
CCOC(=O)c1ccc(NC(=O)c2nn(CC)cc2Br)cc1 | -8% | 4% | 3% | 10% | ?
COC(=O)c1ccc(COC(=O)c2ccc(SC)cc2OC)cc1 | -21% | 6% | 10% | ? | 8.9µM*
Cc1ccc(C)c(N2CCN(S(=O)(=O)c3ccc(-c4coc(C)n4)cc3)CC2)c1 | . | ? | 4% | -8% | 6%
Cc1ccc(C2c3c(-c4ccccc4O)n[nH]c3C(=O)N2Cc2ccncc2)cc1 (configuration not stated) | -24% | 0% | -41% | 0% | -69%
CCOC(=O)c1ccc(NC(=O)c2c(C)oc3nc(C)nc(N4CCCC4)c23)cc1 | . | 2% | 2% | . | .
